In PubChem BioAssay AID686971 (National Center for Advancing Translational Sciences (NCATS), 2013):
The campaign covered roughly 360,000 compounds. About 7,500 (2.1%) were called active. Another 8% or so got no clear call; they are omitted. Only a selection was taken, and actives are over-represented in it overall. Values without a mark were called inactive. Calls follow the shape of the dose curve; as a rule, active = well fitted cell-killing curve with a large enough effect; inconclusive = small, poorly fitted or top-dose-only effect, or effect the other way, or another doubt; inactive = no such curve, though single readings can be large or run the other way.
Potency is read from the fitted curve at half-maximal effect.

Test: qHTS for induction of synthetic lethality in tumor cells producing 2HG: qHTS for the HT-1080-IDH1KD cell line
Conditions: HT-1080 IDH1 knockdown viability, ATP luminescence, 48 h; series mostly up to 46.1 µM; activity, negative = toxicity: at the top concentration
From the text: Unbiased genomic sequencing for 22 glioma genomes found recurrent mutation of IDH1 on chromosome 2q33, a gene encoding the cytosolic isoform of IIDH1 associated with the tri-carboxylic acid cycle (TCA) that catalyzes the oxidative decarboxylation of isocitrate, yielding alpha-ketoglutarate and CO2 via NADP+ to NADPH conversion. Subsequent studies confirmed the recurrent IDH mutations in up to 70% of secondary gliomas and in 10% of AML cases. In addition, the somatic mutation of cancer-associated IDH1 is a point mutation resulting in various amino-acid substituents at Arginine132 (IDH1 R132), a key residue found in the enzyme's active site that when mutated, results in the loss-of-function in metabolizing isocitrate but confers a gain-of-function to produce the oncometabolite 2-hydroxyglutarate (2HG). This in effect defines IDH1 as an oncogene and provides an extraordinary opportunity to discover chemical probes against mutant IDH1 that may translate into much needed new therapies for glioma and AML patients.
This assay aims to perform a synthetic-lethal screen for chemical probes specific for 2HG-producing tumor cells using matched paired cell lines (1) HT-1080-NT fibrosarcoma cell line that overproduces 2HG and (2) HT-1080-IDH1KD cell line which has IDH1 expression knocked-down. Desirable compounds are toxic to the NT fibrosarcoma cell line but not to the IDH1KD cell line. The data in this AID corresponds to the results of the qHTS against the HT-1080 IDH1KD cell line.
[1] Dang L, Jin S, Su SM. IDH mutations in glioma and acute myeloid leukemia. Trends of Mol Med. 2010; 16(9): 387-97.
[2] Dang L et al. Cancer-associated IDH1 mutations produce 2-hydroxyglutarate. Nature. 2010; 465(7300):966.
Molecular Libraries Probe Production Centers Network [MLPCN]
NIH Chemical Genomics Center [NCGC]
Assay Submitter (PI): Lenny Dang Ph.D., Agios Pharmaceuticals
Suspensions of trypsinized HT-1080-IDH1KD cells were dispensed into white, tissue culture-treated, solid 1536-well plates at 5uL/well (750 cells/well final concentration) in RPMI medium supplemented with 5% FBS. Plates were incubated at 37 degrees C for 2 hours, after which 23 nL of compounds or DMSO were delivered to each well using a pin tool. Plates were then incubated at 37 degrees C for an additional 48 hours. CellTiter-Glo viability reagent (Promega) was dispensed into wells (2.5uL/well) and incubated at room temperature for 10 minutes. The plates were measured on a PerkinElmer ViewLux plate reader for luminescent signal (clear filter, 1 sec exp.). DMSO-treated control wells and media-only (no cells) control wells were used to normalize %Activity of identified toxic compounds; DMSO-treated wells corresponded to 0%Activity (100% viability), while media-only controls were used to normalize 100%Activity (0% viability). To minimize variability between cell lines, both HT-1080-NT and HT-1080-IDH1KD lines were dispensed and treated with identical compound series in single batches.
Concentration-response curves were fitted to the signals arising from the resulting luminescence. The concentration-effect curves were then classified based on curve quality (r2), response magnitude and degree of measured activity, and compounds were subsequently categorized based on their curve class.
For `CCN(CC)CCn1cnc2c1c(=O)[nH]c(=O)n2Cc1ccccc1`, the “activity, negative = toxicity” value was 1.96%. For `Nc1c(-c2ccccc2)nnn1Cc1ccccc1`, the “activity, negative = toxicity” value was -15.5%. In the case of `COCCCN1C(=O)C(CC(=O)NCc2cccs2)CC(C(=O)N2CCOCC2)=C1C` (stereo not drawn), the “activity, negative = toxicity” value is reported as 1.42%. For `CN(C)c1cccc(NC(=O)c2ccc(-c3ccc(F)c(F)c3)c3ccoc23)c1`, the “activity, negative = toxicity” value was -0.432%. For `COc1ccc(CCNS(=O)(=O)c2cccc3cccnc23)cc1OC`, the “activity, negative = toxicity” value was -2.69%. For `COC(=O)[C@H](CCSC)NC(=O)Nc1ccc(OC)cc1`, the “activity, negative = toxicity” value was 15%. In the case of `O=C(Nc1cccc(Cl)c1)c1cc([N+](=O)[O-])ccc1N1CCN(CCO)CC1`, the “activity, negative = toxicity” value is reported as -0.581%. With `Cn1c(COc2ccc(Cl)cc2)nc2ccccc2c1=O` the activity, negative = toxicity was 4.13% [at 9.24 µM]. With `O=C(NCCO)c1cccc(-c2cccc3nccn23)c1` the “activity, negative = toxicity” value was 0.201%. With `O=C(NCc1ccccc1)C(c1ccc(F)cc1)N1CCN(C(=O)C2CCCO2)CC1` (stereo not drawn) the “activity, negative = toxicity” value was 21.4%. For `COc1cc(C(=O)N2CCOC23CCN(Cc2ccccc2)CC3)cc(OC)c1OC`, the “activity, negative = toxicity” value was 7.44%. With `c1ccc2c(c1)nnn2-c1ccncc1` the “activity, negative = toxicity” value was -7.3%. With `CC(C)C1Cc2[nH][nH]c(=O)c2C(c2ccc(Cl)cc2)O1` (stereo not drawn) the “activity, negative = toxicity” value was 2.43%. With `COc1ccc(CCNC(=O)/C(C#N)=C2\N=C(NC(=O)c3cccs3)c3ccccc32)cc1` the “activity, negative = toxicity” value was -7.12%. With `C/C(=N\NC(=S)NCc1ccccc1)c1ccc(Cl)cc1` the “activity, negative = toxicity” value was -0.853%. With `CNN/C(N=Cc1ccc([N+](=O)[O-])s1)=N\S(=O)(=O)c1cc(C)c(Cl)cc1SCc1ccccc1` the “activity, negative = toxicity” value was 0.716%. With `O=C(CCC(=O)OCc1ccc(Cl)cc1)Nc1ccccc1` the “activity, negative = toxicity” value was 0.564%. With `CCOc1cc(/C=N/NC(=O)c2ccncc2)cc(Br)c1O` the “activity, negative = toxicity” value was 2.86%. In the case of `Cn1c(CC(=O)NNC(=O)c2ccccc2F)nc2ccccc21`, the “activity, negative = toxicity” value is reported as 0%. In the case of `COc1ccc(C(=O)N2CCCCC2c2cc(C(=O)Nc3ccccc3)no2)cc1` (stereo not drawn), the “activity, negative = toxicity” value is reported as 0%. With `CSc1nc(N(C)NC(=O)c2cccc(C)c2)c2ccccc2n1` the Potency was 0.0461 µM (active). With `C[C@@H]1Cn2cnc(C(=O)Nc3ccc(CNC(=O)OC(C)(C)C)cc3)c2C(=O)N1` the “activity, negative = toxicity” value was -1.21%. In the case of `CCc1ccccc1NC(=O)CN1CCN(C(=O)c2cc(C3CC3)nn2-c2ccccc2)CC1`, the “activity, negative = toxicity” value is reported as -0.558%. With `COc1ccc(S(=O)(=O)N2CCN(CC(=O)N3CCNC3=O)CC2)cc1OC` the “activity, negative = toxicity” value was 6.33%. In the case of `CCOC(=O)C1=C(C)N=c2s/c(=C\C(=O)OC)c(=O)n2C1c1ccc(OC)cc1` (stereo not drawn), the “activity, negative = toxicity” value is reported as 3.8%. With `O=C(Nc1ccc(N2CCOCC2)cc1)c1cccc2c(-c3ccc(F)c(F)c3)coc12` the “activity, negative = toxicity” value was -2.43%. In the case of `CSc1ncnc2c1ncn2CCCNCc1ccco1`, the “activity, negative = toxicity” value is reported as 9.18%. With `O=C(CCl)N(Cc1cccc([N+](=O)[O-])c1)c1cccc(Cl)c1` the Potency was 4.61 µM (active). In the case of `CC1CN(C(=O)c2cccc(NS(=O)(=O)c3ccc(Br)cc3)c2)CC(C)O1` (stereo not drawn), the “activity, negative = toxicity” value is reported as -2.09%. For `Cc1ccc(S(=O)(=O)N2C[C@H]3C(=O)C[C@@H](c4cccc5ccccc45)N(S(=O)(=O)c4ccc(C)cc4)[C@H]3C[C@H]2c2ccc(Cl)cc2)cc1`, the “activity, negative = toxicity” value was -4.09%. For `CCN(CC)CCOCCOc1ccc(Cl)c2ccccc12`, the “activity, negative = toxicity” value was -5.77%. With `Nc1[nH]c(C(=O)c2ccccc2)c(-c2ccc(Br)cc2)c1C(=O)NC1CC1` the “activity, negative = toxicity” value was 2.93%. For `CN(C)CCNC(=O)Nc1cccc(Cl)c1Cl`, the “activity, negative = toxicity” value was -6.77%. With `CCN1CCN(c2ccc([N+](=O)[O-])cc2C(=O)c2ccc(Cl)cc2)CC1` the Potency was 23.1 µM (active). With `CC(=O)C[C@@H]1OC[C@H](C)N1S(=O)(=O)c1ccc(C)cc1` the “activity, negative = toxicity” value was -14.2%. For `COc1ccc(-c2cnc3c(c2)C(=O)N([C@H](C)CO)C[C@@H](C)[C@H](CN(C)Cc2ccccc2)O3)cc1`, the “activity, negative = toxicity” value was -1.8%. In the case of `Cc1ccc(OCC(=O)NCCCNC(=O)c2cccnc2)cc1C`, the Potency is reported as 18.4 µM (active). With `Cc1ccc(C(=O)Nc2nc3ccc(Cl)cc3s2)o1` the “activity, negative = toxicity” value was -6.86%. For `O=C(Nc1ccc(F)cc1)C(CCc1ccccc1)N1CCN(CC(=O)N2CCCC2)CC1` (stereo not drawn), the “activity, negative = toxicity” value was -0.549%. For `COc1ccc(-c2nc(N)ncc2-c2ccc(Cl)cc2)c(O)c1`, the “activity, negative = toxicity” value was -6.82%. In the case of `CCOC(=O)c1cc(C)nc(S(C)(=O)=O)c1C#N`, the Potency is reported as 20.6 µM (active). For `Cc1ccc(NC(=O)COC(=O)CN2CCSC2=O)cc1F`, the “activity, negative = toxicity” value was 2.76%. For `COc1cccc(CNc2nc(NCc3ccccc3OC)nc3ccsc23)c1`, the Potency was 23.1 µM (active). In the case of `Nc1nonc1-n1nnc(C(=O)N/N=C/c2ccccc2O)c1CN1CCCC1`, the Potency is reported as 14.6 µM (active). For `C[C@@H]1CN([C@@H](C)CO)C(=O)c2cc(Br)cnc2O[C@H]1CN(C)Cc1ccc(-c2ccccc2)cc1`, the “activity, negative = toxicity” value was -28.2%. For `COCCCNC(=O)c1ccc(-c2c(C)noc2C)c2ccoc12`, the “activity, negative = toxicity” value was 0.623%. For `COc1ccc(C2CC(c3cccc(OC)c3)=NN2c2ccc(S(N)(=O)=O)cc2)cc1` (stereo not drawn), the Potency was 16.4 µM (active). With `CN1CCN(C2Cc3ccc(Cl)cc3Sc3ccc(F)cc32)CC1` (stereo not drawn) the Potency was 13 µM (active).
